Most compounds without a hit are left out; they make up all but 2.4% or so of the library.
DNA Pol III inh: DNA polymerase III holoenzyme inhibition | reconstituted DNA polymerase III holoenzyme replication, biochemical | Potency, µM (series often up to 57.1 µM), for inactives: at the top dose activity change, negative = inhibition | hit rate 0.25% among 71,000 | AID 603; also: potency is read from the fitted curve at half-maximal effect; % is scaled to controls: 0 for no effect and ±100 for the full control effect
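Reconstituted *E. coli* holoenzyme (0.35 nM Pol III, 1 nM beta, 154 nM SSB, 2 nM primase) was preincubated with compound for 15 min at RT. Synthesis on 1.4 nM ssM13Gori ran 35 min, then was stopped with PicoGreen/EDTA and read as dsDNA fluorescence.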
BRCT PPI green: BRCA1 BRCT-phosphoprotein interaction inhibition; hit rate 0.05% among 75,000; P38398; BRCA1 BRCT-phosphopeptide binding, green fluorescence polarization; AID 875; Potency, µM (titrated, usually from 76.9 µM), for inactives: top-dose activity change, negative = inhibition, actives largely listed as inhibitors;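 also: potency is read from the fitted curve at half-maximal effect; plate controls were peptide without protein for full effect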
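Compounds were incubated for 12 min at room temperature with a complex of 100 nM fluorescein-tagged pBACH1 decapeptide and 250 nM His-tagged BRCT protein. Buffer was phosphate pH 7.3 with EDTA, DTT and Tween 20. Disruption of binding lowers the polarization signal.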
BRCT inh red: inhibitors of human BRCA1 BRCT-phosphoprotein interaction (red fluorophore); AID 892; Potency, µM (highest dose often 76.9 µM), for the others: top-dose activity change, negative = inhibition, most hits filed as inhibitors; P38398; hit rate 0.03% among 75,000; BRCT-phosphopeptide binding, red fluorescence polarization; also: % is scaled to controls: 0 for no effect and ±100 for the full control effect
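Rhodamine-labelled pBACH1 10-mer (100 nM) bound to BRCT domain (100 nM) at pH 7.3; compounds incubated 12 min room temperature, polarization read. Free peptide defines full inhibition; unlabelled decapeptide titrated as control.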
YjeE inh: displaces an ADP probe from E. coli YjeE (TsaE) | P0AF67 | purified YjeE enzyme, qHTS inhibition assay | Potency, µM | hit rate 0.05% among 71,000 | AID 605
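Fluorescence polarization of a BODIPY Texas Red–ADP probe (2 uM) bound to purified YjeE (10 uM) was read after 15 min room-temperature incubation with compounds. Loss of polarization marks inhibitors; ADP serves as titrated control.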
Tau filament bind: binds recombinant human tau filaments | hit rate 2% among 71,000 | Potency, µM (doses to about 57.1 µM), inactives show top-dose activity change, negative = inhibition | recombinant tau filaments, thioflavin S fluorescence, 15 h; filaments grown with octadecylsulfate alongside compound | P10636;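 also: potency is read from the fitted curve at half-maximal effect; % is scaled to controls: 0 for no effect and ±100 for the full control effect; actives lower thioflavin S fluorescence by blocking filaments or displacing dye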
Target sequence (P10636 whole entry, looked up): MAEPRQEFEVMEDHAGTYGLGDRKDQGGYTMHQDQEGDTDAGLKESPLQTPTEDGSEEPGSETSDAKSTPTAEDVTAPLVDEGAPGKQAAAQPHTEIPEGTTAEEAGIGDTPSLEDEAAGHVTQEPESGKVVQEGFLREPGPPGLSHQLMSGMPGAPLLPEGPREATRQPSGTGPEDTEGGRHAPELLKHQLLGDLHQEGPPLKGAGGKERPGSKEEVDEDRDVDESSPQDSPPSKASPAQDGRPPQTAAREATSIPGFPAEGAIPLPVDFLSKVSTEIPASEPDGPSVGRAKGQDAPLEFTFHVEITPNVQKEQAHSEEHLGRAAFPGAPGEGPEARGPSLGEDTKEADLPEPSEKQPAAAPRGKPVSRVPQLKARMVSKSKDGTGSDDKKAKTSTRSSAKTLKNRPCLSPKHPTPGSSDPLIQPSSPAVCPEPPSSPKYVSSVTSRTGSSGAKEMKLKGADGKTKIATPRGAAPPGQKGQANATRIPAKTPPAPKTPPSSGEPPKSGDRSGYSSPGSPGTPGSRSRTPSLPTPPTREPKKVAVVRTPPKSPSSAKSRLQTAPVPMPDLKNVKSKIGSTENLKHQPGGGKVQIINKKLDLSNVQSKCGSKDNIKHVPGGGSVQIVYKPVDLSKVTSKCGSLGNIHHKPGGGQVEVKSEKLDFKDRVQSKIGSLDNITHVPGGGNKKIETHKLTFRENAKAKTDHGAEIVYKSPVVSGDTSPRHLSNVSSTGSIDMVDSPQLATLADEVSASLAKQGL
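Thioflavine S fluorescence (ex 450, em 510 nm) reports filaments formed from 1 uM human tau plus 30 uM ODS over 15 h at 37 C (10 mM HEPES pH 7.4, 100 mM NaCl, 5 mM DTT); compounds displacing dye or blocking filaments lower signal.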
Hsp90 Hop PPI: changes Hsp90-Hop TPR2A binding signal, up or down. Potency, µM (titrated, usually from 57 µM), without a hit: at the top dose activity change, negative = inhibition. AlphaScreen TPR2A-His6 binding biotin-Hsp90 C-terminal peptide. AID 595. hit rate 0.44% among 71,000; active = well fitted curve in either direction with a large enough effect; inconclusive = small, poorly fitted or top-dose-only effect, or another doubt; also: potency is read from the fitted curve at half-maximal effect; % is scaled to controls: 0 for no effect and ±100 for the full control effect
* = called active by the depositor; i = inactive; ? = inconclusive; . = no result shown; [ ] = remark or other dose. Unless noted, calls follow the shape of the dose curve; as a rule, active = well fitted curve in the direction sought with a large enough effect; inconclusive = small, poorly fitted or top-dose-only effect, or another doubt; inactive = no such curve, though single readings can be large; an effect the other way counts as inactive or inconclusive.

SMILES	DNA Pol III inh	BRCT PPI green	BRCT inh red	YjeE inh	Tau filament bind	Hsp90 Hop PPI
Cc1noc(NS(=O)(=O)c2cccc3c(N(C)C)cccc23)c1C	-4%	-1%	0%	i	?	1%
O=C(O)CCCCn1ccc(=O)[nH]c1=O	22%[11.4 µM]	-2%[15.4 µM]	-3%[15.4 µM]	i	2%[11.4 µM]	1%[11 µM]
CC(C)C[C@H]1C(=O)N2CCC[C@@H]2[C@]2(O)O[C@](NC(=O)[C@@H]3C=C4c5cccc6[nH]c(Br)c(c56)C[C@H]4N(C)C3)(C(C)C)C(=O)N12	0%	0%	-2%	i	32µM*	-10%
O=c1cc(Nc2ccc3c(c2)OCO3)[nH]c(=O)n1-c1ccc(Br)cc1	-5%	-3%	0%	i	16µM*	-18%
Cc1n[nH]c(C)c1N1C(=O)c2cccc3cc(Br)cc(c23)C1=O	-8%	-7%	-4%	i	16µM*	-4%
N#C/C(C(N)=O)=c1/ccc2c(c1)N1C3=C(CCCC3)CC3CCCCC31N=2 (stereo unspecified)	1%	-1%	-1%	40µM*	5µM*	?
Oc1ccccc1C1=NCCNC(C(F)(F)C(F)F)=C1	-1%	0%	0%	i	16µM*	-3%
C=C1C[C@@]23C[C@@]1(O)CC[C@@H]2[C@]12C=C[C@@H](O)[C@](C)(C(=O)O1)[C@@H]2[C@@H]3C(=O)O	.	0%	-1%	.	.	.
COc1cccc(NC(=O)CSc2nc3c(c(-c4ccco4)c2C#N)CCCC3)c1	-8%	1%	0%	i	?	-2%
CCCCC(c1nnnn1CCOC)N1CCN(c2cccc(OC)c2)CC1 (stereo unspecified)	?	1%	-3%	i	13µM*	-20%
O.O.O.O.O.O.O.O=S(=O)([O-])[O-].[Co+2]	-1%	0%	0%	?	3.2µM*	?
C[C@H](CCC(=O)NN)[C@@H]1CC[C@@H]2[C@H]3CC[C@H]4C[C@@H](O)CC[C@@]4(C)[C@@H]3CC[C@]21C	-9%[11.4 µM]	-2%[15.4 µM]	0%[15.4 µM]	i	-3%[11.4 µM]	-4%[11 µM]
O=C1CN2CCN(CC2)CC(=O)Nc2ccc(cc2)S(=O)(=O)c2ccc(cc2)NC(=O)CN2CCN(CC2)CC(=O)Nc2ccc(cc2)S(=O)(=O)c2ccc(cc2)N1	-13%[11.4 µM]	12%[15.4 µM]	6%[15.4 µM]	i	69%[11.4 µM]	-5%[11 µM]
O=C(Cn1nnc2c(cnn2-c2ccccc2)c1=O)N1CCN(c2ccccc2F)CC1	4%	0%	0%	i	?	1%
CN1CCc2c(sc3c2c(=O)n(-c2ccccc2)c2nnc(SCc4ccc(Cl)cc4)n32)C1	-14%	0%	-3%	i	3.2µM*	-14%
Nc1c(S(=O)(=O)O)cc(S(=O)(=O)O)c2ccc(N=Nc3ccccc3)c(O)c12	-4%[11.4 µM]	-3%[15.4 µM]	0%[15.4 µM]	i	-1%[11.4 µM]	?
CC1CC2C3CCC4=CC(=O)C=C[C@@]4(C)[C@]3(F)C(O)C[C@]2(C)[C@]1(O)C(=O)CO (stereo partly specified)	.	-3%[3.08 µM]	1%	.	.	.
c1ccc(Nc2nc(-c3ccc4c(c3)OCO4)nc3ccccc23)cc1	-4%	0%	0%	i	25µM*	26%
COc1ccccc1N1CCN(CCn2c(=O)[nH]c3c([nH]c4ccccc43)c2=O)CC1	-5%	-1%	2%	i	40µM*	5%
CNc1sc(C(=O)c2cccs2)c(N)c1-c1nc2ccccc2s1	-7%	1%	-2%	i	5µM*	?
C=C1C[C@@]23C[C@]1(O)CC[C@@H]2[C@]12C=C[C@@H](O)[C@@](C)(C(=O)O1)[C@@H]2[C@@H]3C(=O)O	-6%	.	.	i	?	-7%
CCOC(=O)N1CCN(c2cc(NCCC(=O)O)c3c4c(onc24)-c2ccccc2C3=O)CC1	-24%	-2%	-9%	i	13µM*	?
CN(C)CCCNC(=O)c1ccc(Cc2nc3ccccc3[nH]2)cc1	.	-2%	1%	.	.	.
CCOC(=O)NCc1ccc2c(c1)cc(C)n2C	-1%	-10%	-6%	i	?	-5%
Cc1ccc(S(=O)(=O)Oc2ccc(N=Nc3ccc(-c4ccc(N=Nc5c(O)ccc6cc(S(=O)(=O)O)cc(S(=O)(=O)O)c56)c(C)c4)cc3C)cc2)cc1	32µM*	7%	3%	i	0.01µM*	0.05µM*
Nc1cc2c(nc3c4ccccc4c(N)cc3[n+]2-c2cccc3ccccc23)c2ccccc12 (tested in a mixture with another compound)	-4%[11.4 µM]	-1%[15.4 µM]	2%[15.4 µM]	?	0.63µM*	2.5µM*
COc1cc(C2c3[nH]c4ccccc4c3CC3C(=O)N4C(Cc5c([nH]c6ccccc56)C4c4cc(OC)c(OC)c(OC)c4)C(=O)N32)cc(OC)c1OC (stereo unspecified)	.	-2%[15.4 µM]	-1%[15.4 µM]	.	.	.

Bioassay records from PubChem BioAssay.
